High-throughput results deposited in PubChem by National Center for Advancing Translational Sciences (NCATS).
LDHA block: blocks human lactate dehydrogenase A. purified LDHA, NADH/diaphorase-resazurin fluorescence; hits give low values. activity change, % (values are at about 110 or 230 µM). AID 1347041. 480,000 compounds, 0.15% hits. P00338; in the data active = activity change below about -30%; inconclusive = mostly about -25% to -30%;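 also: plate controls were DMSO wells for no effect and wells without enzyme for full effect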
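Resorufin fluorescence (ex540/em590), read at 0 and 20 min after diaphorase/resazurin addition, reports the NADH left after a 5 min room-temperature reaction of 2 nM human LDH5 with 0.06 mM NADH and 0.2 mM pyruvate.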
IL-1B inflam inh: blocks inflammasome-driven IL-1 beta release | THP-1 LPS/ATP IL-1B secretion, AlphaLISA, 16 h; hits give low values | activity change, % at 57.5 µM | 360,000 compounds, 4.7% hits | AID 743279; in the data active = activity change below about -50%; inconclusive = mostly about -30% to -49%
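Secreted IL-1B measured by AlphaLISA bead assay after 16 h compound exposure of THP-1 cells; compounds (final up to 57.5 uM) added 1 h before LPS (250 ng/mL) and ATP (1.25 mM) stimulation; lower signal means less secretion.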
DT40 TDP1 CPT: DT40-hTDP1 cell growth loss with CPT | chicken DT40 Tdp1-/-;hTDP1 cells + 20 nM CPT, ATP luminescence, 48 h | Potency, µM (highest dose often 46.2 µM), for inactives: top-dose activity change, negative = growth inhibition, usual class: inhibitors | 420,000 compounds, 12% hits | AID 686979; also: potency is read from the fitted curve at half-maximal effect; nearly all actives have a fitted effect of over 55% in size
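Chicken DT40 Tdp1-/- cells complemented with human TDP1, 400 cells/well, exposed to compounds plus 20 nM camptothecin for at least 48 h at 37 C; viability read as ATP content by CellTiter-Glo luminescence.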
Gal4-VP16 FLuc: inhibits Gal4-VP16 luciferase reporter, ROR gamma counter-screen. Drosophila S2 Gal4-VP16 UAS-luciferase, luminescence, 20 h. Potency, µM (series often up to 53.6 µM), inactives show top-dose activity, negative = inhibition, most hits filed as inhibitors. 310,000 compounds, 3.5% hits. AID 2546;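 also: Gal4-VP16 expression switched on by copper sulfate through the metallothionein promoter; potency is read from the fitted curve at half-maximal effect; nearly all actives have a fitted effect of over 50% in size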
TDP1 cell noCPT: qHTS for Inhibitors of human tyrosyl-DNA phosphodiesterase 1 (TDP1): qHTS in cells in absence of CPT. Potency, µM (titrated, usually from 46.2 µM), inactives show at the highest dose activity change, negative = growth inhibition, hits mostly inhibitors. AID 686978, 2013. DT40 Tdp1-/- hTDP1 cells, no CPT, ATP luminescence, 48 h. 420,000 compounds, 15% hits; also: potency is read from the fitted curve at half-maximal effect; nearly all actives have a fitted effect of over 55% in size
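Seeded 400 DT40-hTDP1 cells/well (vehicle DMSO, no 20 nM CPT); pinned compounds; ≥48 hr at 37 °C; CellTiter-Glo luminescence as viability measure.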
RORgamma inh: ROR gamma (mouse) transcription inhibition; Drosophila S2 Gal4-RORgamma UAS-luciferase reporter, 20 h; Potency, µM (top dose mostly 53.6 µM), for the others: at the highest dose activity change, negative = inhibition, most hits filed as inhibitors; AID 2551; 310,000 compounds, 5.4% hits; also: potency is read from the fitted curve at half-maximal effect; nearly all actives have a fitted effect of over 60% in size
Target sequence (P51450 whole entry, looked up, the tested form may be a part): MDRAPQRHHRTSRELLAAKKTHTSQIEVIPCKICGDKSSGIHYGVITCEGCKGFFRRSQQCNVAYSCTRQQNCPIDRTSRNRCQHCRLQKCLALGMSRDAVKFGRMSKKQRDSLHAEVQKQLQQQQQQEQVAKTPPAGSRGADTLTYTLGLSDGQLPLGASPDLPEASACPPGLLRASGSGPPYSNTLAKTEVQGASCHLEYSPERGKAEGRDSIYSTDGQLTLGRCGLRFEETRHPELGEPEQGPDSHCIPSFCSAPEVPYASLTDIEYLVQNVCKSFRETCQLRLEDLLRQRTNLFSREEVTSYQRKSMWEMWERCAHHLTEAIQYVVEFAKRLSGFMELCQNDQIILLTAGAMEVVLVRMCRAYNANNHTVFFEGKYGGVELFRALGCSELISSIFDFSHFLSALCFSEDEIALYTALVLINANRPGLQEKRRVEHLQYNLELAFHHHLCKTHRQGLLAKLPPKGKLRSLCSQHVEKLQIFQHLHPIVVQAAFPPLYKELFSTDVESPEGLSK
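Read-out: Photinus luciferase luminescence; inhibitors lower reporter signal. Insect Schneider cells with Gal4-ROR gamma fusion under metallothionein promoter, UAS reporter; 700 uM final copper sulfate induction, 20 hr, ambient temperature.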
The depositor's hits bear a star; [ ] = dose if it differs, or a comment. An excerpt weighted towards active compounds, which were near 18% of everything screened. Unless noted, calls follow the shape of the dose curve; as a rule, active = well fitted curve in the direction sought with a large enough effect; inconclusive = small, poorly fitted or top-dose-only effect, or another doubt; inactive = no such curve, though single readings can be large; an effect the other way counts as inactive or inconclusive. Unless noted, % is scaled to controls: 0 for no effect and ±100 for the full control effect.

Results for CCOC(=O)N1CCN(C(=O)c2cc3n(n2)C(C(F)(F)F)CC(c2ccc4c(c2)OCO4)N3)CC1 (stereo not drawn) ?
LDHA block: -3; IL-1B inflam inh: 0; DT40 TDP1 CPT: inconclusive; Gal4-VP16 FLuc: -4%; TDP1 cell noCPT: 15µM*; RORgamma inh: 8%

What do the screens show for `COc1ccccc1-n1c(/C=C/c2c(C)n(C)c3ccccc23)nc2ccccc2c1=O`?
LDHA block: -3; DT40 TDP1 CPT: inconclusive; TDP1 cell noCPT: 3.7µM*

Results for COc1ccc(C2CC(c3ccc4ccccc4c3)=NN2C(=O)CNC2CCCCC2)cc1 (stereo not drawn) ?
LDHA block: -9; IL-1B inflam inh: -51*; DT40 TDP1 CPT: 15µM*; Gal4-VP16 FLuc: -2%; TDP1 cell noCPT: 13µM*; RORgamma inh: -39%

How did O=C(NCCCCNC(=O)c1ccccc1F)c1ccccc1F do in these assays?
LDHA block: -11; IL-1B inflam inh: 7; DT40 TDP1 CPT: 0%; Gal4-VP16 FLuc: -9%; TDP1 cell noCPT: inconclusive; RORgamma inh: -7%

How did CCOCCn1cnc2sc(C(=O)NCCCN3CCOCC3)c(C)c2c1=O do in these assays?
LDHA block: -2; IL-1B inflam inh: -6; DT40 TDP1 CPT: 4%; Gal4-VP16 FLuc: 1%; TDP1 cell noCPT: 15%; RORgamma inh: -10%

Results for CCC1CCc2sc(C(=O)NC(C)C)cc2C1 (stereo not drawn) ?
LDHA block: 1

How did O=C(NC(=S)Nc1ccccc1)C1CCCCC1 do in these assays?
LDHA block: 0; IL-1B inflam inh: -6; DT40 TDP1 CPT: 8%; Gal4-VP16 FLuc: 4µM*; TDP1 cell noCPT: 9%; RORgamma inh: 2.8µM*

What do the screens show for `CCCn1c(N)c(C(=O)CSc2ccc3ccccc3n2)c(=O)[nH]c1=O`?
LDHA block: -13

Results for O=C1CC[C@H](O)CCN1[C@H](CSc1ccccc1)Cc1ccccc1 ?
LDHA block: -8; IL-1B inflam inh: 20; DT40 TDP1 CPT: inconclusive; Gal4-VP16 FLuc: -2%; TDP1 cell noCPT: inconclusive; RORgamma inh: 11%

Results for COc1cc(/C=C/C(=O)N2CCN(CC(O)COc3ccccc3)CC2)cc(OC)c1OC (stereo not drawn) ?
LDHA block: -2; IL-1B inflam inh: -6; DT40 TDP1 CPT: inconclusive; Gal4-VP16 FLuc: 0%; TDP1 cell noCPT: 21µM*; RORgamma inh: -12%

How did CNC(=O)c1ccc(CN(C(=O)NCC(F)(F)F)C2CC2)cc1 do in these assays?
LDHA block: 11

What do the screens show for `N#CC1=C(N)C(C#N)(C#N)[C@H](c2ccoc2)[C@H]2CN(Cc3ccccc3)CC=C12`?
LDHA block: 1; IL-1B inflam inh: 25; DT40 TDP1 CPT: 5.8µM*; Gal4-VP16 FLuc: 12%; TDP1 cell noCPT: 5.8µM*; RORgamma inh: -3%

How did CCOC(=O)CN(c1cc([N+](=O)[O-])ccc1OC)S(C)(=O)=O do in these assays?
LDHA block: -8; IL-1B inflam inh: -60*; DT40 TDP1 CPT: 1%; Gal4-VP16 FLuc: inconclusive; TDP1 cell noCPT: -2%; RORgamma inh: -17%

What do the screens show for `Cc1cc(C)n2c(Nc3ccc4c(c3)OCCO4)c(CCc3ccccc3)nc2n1`?
LDHA block: -2; IL-1B inflam inh: 10; DT40 TDP1 CPT: 8.2µM*; TDP1 cell noCPT: 5.8µM*

How did FC(F)(F)c1cccc(CSc2nnc(-c3cccnc3)n2-c2ccc(Br)cc2)c1 do in these assays?
LDHA block: 12

How did CNc1ccc(Br)cc(C(=O)/C=C/c2cccc(OC)c2)c1=O do in these assays?
LDHA block: 13; IL-1B inflam inh: -101*; DT40 TDP1 CPT: 13µM*; Gal4-VP16 FLuc: inconclusive; TDP1 cell noCPT: 7.3µM*; RORgamma inh: inconclusive

What do the screens show for `Cc1ccc(NC(=S)NCc2ccccc2)c(C)c1`?
LDHA block: 1; IL-1B inflam inh: -14; DT40 TDP1 CPT: 23µM*; Gal4-VP16 FLuc: 7.1µM*; TDP1 cell noCPT: inconclusive; RORgamma inh: 5µM*

What do the screens show for `O=C(Nc1cc(Cl)ccc1O)c1cc2n(n1)C(C(F)(F)F)CC(c1ccc3c(c1)OCO3)N2` (stereo not drawn)?
LDHA block: 1; IL-1B inflam inh: -87*; DT40 TDP1 CPT: 23µM*; Gal4-VP16 FLuc: 1%[0.365 µM]; TDP1 cell noCPT: 16µM*; RORgamma inh: -34%

What do the screens show for `CCS(=O)c1ccccc1C(=O)OCC(=O)Nc1cccc(S(=O)(=O)N2CCCCC2)c1` (stereo not drawn)?
LDHA block: -1; IL-1B inflam inh: 4; DT40 TDP1 CPT: 12µM*; TDP1 cell noCPT: 5.8µM*

How did CCC/C=C/c1ccc(CN2C(C(C)C)C(=O)N(Cc3cn(Cc4ccco4)nn3)CCS2(=O)=O)cc1 (stereo not drawn) do in these assays?
LDHA block: 1; IL-1B inflam inh: inconclusive; DT40 TDP1 CPT: inconclusive; TDP1 cell noCPT: 23µM*

What do the screens show for `Cc1ccccc1-n1cc(C(=O)c2cc(Cl)ccc2O)cc(C#N)c1=O`?
LDHA block: 3; IL-1B inflam inh: 0; DT40 TDP1 CPT: inconclusive; Gal4-VP16 FLuc: -23%; TDP1 cell noCPT: 12µM*; RORgamma inh: inconclusive

Results for Cc1ccc(/C=N/NC(=O)c2ccc3ccccc3c2)s1 ?
LDHA block: -6; IL-1B inflam inh: 47; DT40 TDP1 CPT: 0.82µM*; Gal4-VP16 FLuc: 5µM*; TDP1 cell noCPT: 0.82µM*; RORgamma inh: 3.5µM*

What do the screens show for `CCNC(=O)C1CCCN(C(=O)CCc2c(C)c3ccc(OC)cc3oc2=O)C1` (stereo not drawn)?
LDHA block: 6

Results for CC(C)CNC(=O)c1cccc2c1-c1ccccc1C2=O ?
LDHA block: -4; IL-1B inflam inh: 29; DT40 TDP1 CPT: 19%; Gal4-VP16 FLuc: 1%; TDP1 cell noCPT: 6%; RORgamma inh: 8%

How did C[n+]1cn(CC(O)COCc2ccccc2)c2ccccc21 (stereo not drawn) do in these assays?
LDHA block: inconclusive; IL-1B inflam inh: -3; DT40 TDP1 CPT: inconclusive; Gal4-VP16 FLuc: -2%; TDP1 cell noCPT: inconclusive; RORgamma inh: -28%

How did COc1cc(OC)c(NC(=O)c2nc3ccccc3nc2N2CCCC2)cc1Cl do in these assays?
LDHA block: -1

What do the screens show for `COC(=O)c1ccc(CNC(=O)C2CC2)cc1`?
LDHA block: 6

Results for CC(C)(C)c1ccc(-c2nnc(SCC(=O)N3CCCC3=O)n2C2CCCC2)cc1 ?
LDHA block: 1
